Pf growth 96h = P. falciparum growth inhibition at 96 hours; P. falciparum luciferase reporter growth, 96 h; Potency, µM (titrated, usually from 28.7 µM), usual class: inhibitors; hit rate 6.9% among 320,000; AID 504834
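Infected RBCs, 2% Hct / 0.05% parasitemia final; luciferase-reporter P. falciparum; cpd 96 h, 37 C, 5% CO2; luciferase detection reagent; luminescence.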
Pf growth 48h = P. falciparum growth inhibition at 48 hours (one generation); P. falciparum luciferase growth in erythrocytes, 48 h; Potency, µM (top dose mostly 28.7 µM), actives largely listed as inhibitors; hit rate 5.9% among 310,000; AID 504832
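Read-out is firefly luciferase luminescence from an integrated reporter in P. falciparum, so falling signal marks reduced parasite growth. Infected erythrocytes were at 2% hematocrit and 0.1% parasitemia (final) in Albumax-supplemented RPMI 1640.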
Marburg entry inh = Marburg virus entry inhibition; Marburg virus pseudotyped entry inhibition, cell reporter; Potency, µM (top dose mostly 37.8 µM), most hits filed as inhibitors; hit rate 1.8% among 300,000; AID 540276; calls by dose curve; tested in HEK293 cells
Cycloheximide cs = affects cycloheximide protein synthesis inhibition readout, counter-screen; AID 2314; cell reporter, cycloheximide protein synthesis inhibition counterscreen; max response, %; hit rate 12% among 300,000; in the data active = max response mostly above about 13%, no sharp cut-off; inactive = mostly below about 14%; note: read at 38.3 µM for the half of the compounds with a filed dose
LASV entry inh = blocks Lassa virus binding to or entry into cells; Lassa virus pseudotype entry inhibition, cell reporter; Potency, µM (titrated, usually from 37.9 µM), usual class: inhibitors; hit rate 1.2% among 300,000; calls by dose curve; tested in HEK293 cells; note: nearly all actives have a fitted effect of over 50% in size
Shiga inhibitor = inhibitors of Shiga toxin in Vero cells; Vero cells, Shiga toxin protein synthesis inhibition reporter; inhibition, % at 38.7 µM; hit rate 9.2% among 290,000; AID 2315; in the data active = inhibition mostly above about 28%, no sharp cut-off; inactive = mostly below about 43%
Of the large screens only hits and unclear results are named; the others gave an inactive call. Hits are enriched below; roughly 19% of the tested compounds scored in any of these assays. Unless noted, calls come from the whole dose curve; as a rule, active = well fitted inhibition curve with a large enough effect; inconclusive = small, poorly fitted or top-dose-only effect, or another doubt; inactive = no such curve, though single readings can be large or run the other way.

N#Cc1c(SCC(=O)Nc2nccs2)nc2c(c1-c1ccco1)CCCC2	Marburg entry inh inconclusive, Cycloheximide cs 17
COc1ccc(CCN2CC(O)=C(c3nc4ccccc4c(=O)[nH]3)C2=N)cc1OC	Pf growth 48h 13µM (no result: Pf growth 96h)
COc1ccc(C(=O)c2cccc(C(=O)c3ccc(OC)c(C)c3)c2)cc1C	none
Cc1ccc(NC(=O)C(c2ccc(Cl)cc2Cl)N2CCCC2)cc1 (centres undefined)	Pf growth 48h inconclusive
COCCn1c(SCC(=O)N2CCCC2)nnc1C(C)C	Pf growth 96h 5.2µM
COc1ccc(-n2nc(C(=O)NCC(=O)N3CC(C)CC(C)C3)c3ccccc3c2=O)c(OC)c1 (centres undefined)	Pf growth 48h 2.1µM
O=C(c1ccccc1)c1c[nH]c2cc3c(cc2c1=O)OCCO3	Pf growth 96h 15µM, Marburg entry inh inconclusive, Cycloheximide cs 17, Shiga inhibitor 45
O/N=C/c1c[nH]c2ccccc12	none
Cc1ccc(-n2nc3c(N4CCC(C(=O)NCCc5ccccc5C)CC4)nnc(C)c3c2C)cc1	Pf growth 48h inconclusive (no result: Marburg entry inh)
CCCc1nc2nc(C)c(NS(=O)(=O)c3ccc(CC(C)C)cc3)c(=O)n2[nH]1	none
O=C(CN1CCN(c2ccccn2)CC1)N1c2ccccc2CCc2ccccc21	Pf growth 96h inconclusive, Pf growth 48h 15µM
O=C(N/C=N/O)C1=NOC(CNc2ncc(C(F)(F)F)cc2Cl)C1 (centres undefined)	none (no result: Pf growth 48h)
Oc1ccccc1Nc1nc2ccccc2n2nnnc12	LASV entry inh inconclusive (no result: Pf growth 96h, Pf growth 48h, Cycloheximide cs, Shiga inhibitor)
CCOC(=O)CSc1nc(N)c2c3c(sc2n1)CCCC3	Cycloheximide cs 25 (no result: Pf growth 48h)
Cc1cc(C)cc(-n2c(C)cc(/C=N\NC(=O)COc3cccc4cccnc34)c2C)c1	Pf growth 96h inconclusive, Pf growth 48h inconclusive (no result: LASV entry inh)
CCc1nnc(SCC(=O)N2CCc3ccccc32)n1CC	Pf growth 96h inconclusive (no result: Marburg entry inh, LASV entry inh)
CN(Cc1ccccc1)c1nc2c(c(=O)n(C)c(=O)n2C)n1CCCc1ccccc1	Pf growth 48h inconclusive, Marburg entry inh inconclusive, LASV entry inh 12.6µM
COc1ccc(CC(=O)Nc2cc(C)ccn2)cc1	Cycloheximide cs 42.0, Shiga inhibitor 86.3
CCOC(=O)/C(C#N)=C/Nc1ccccc1NS(=O)(=O)c1ccc(C)c(C)c1	Pf growth 96h 2.9µM, Pf growth 48h inconclusive
C#CCNC(=O)C1=C[C@@H](C(C)(C)C)C[C@@H](OCc2ccc(CO)cc2)O1	Pf growth 96h inconclusive (no result: Marburg entry inh, LASV entry inh)
CC(=O)c1cc(F)c(N2CCN(C(=O)COc3ccccc3F)CC2)cc1C	Pf growth 48h 15µM
CCc1ccc(NC(=O)c2noc3c2CCCCC3)cc1	Pf growth 96h 3.7µM, Marburg entry inh inconclusive, Cycloheximide cs 23, Shiga inhibitor 85
COCCn1nc2cc(C(=O)NCc3cc(C(F)(F)F)cc(C(F)(F)F)c3)ccc2c1OC	Pf growth 96h inconclusive, Pf growth 48h inconclusive (no result: LASV entry inh)
COc1ccc2c(CCNC(=O)/C=C/c3ccc(OC)c(OC)c3)c[nH]c2c1	Pf growth 96h inconclusive, Pf growth 48h inconclusive, Marburg entry inh inconclusive, LASV entry inh inconclusive
CC(=O)c1ccc(Nc2cc(C)nc3ccc(C)cc23)cc1	Pf growth 48h 3.7µM, Marburg entry inh inconclusive, LASV entry inh inconclusive
O=C(NCC1CCCO1)c1c[nH]c2ccc(S(=O)(=O)Nc3ccc(F)cc3F)cc2c1=O (centres undefined)	none (no result: Pf growth 96h, Pf growth 48h, Cycloheximide cs, Shiga inhibitor)
C=CCn1c(=NC(=O)C2CC2)sc2cc(NC(C)=O)ccc21	Cycloheximide cs 27.7 (no result: Pf growth 48h, Marburg entry inh, LASV entry inh)
CCc1ccc(CCC(=O)Nc2ccc(C)c(C)c2)o1	Cycloheximide cs 40, Shiga inhibitor 58
COc1ccc(OC)c(-c2csc(N(CC3CCCO3)C(=O)C3CCCCC3)n2)c1 (centres undefined)	Pf growth 48h 2.9µM
C=CCn1c(SCc2cc(=O)n3ccsc3n2)nc2scc(C3CC3)c2c1=O	Pf growth 96h 4.1µM, Pf growth 48h inconclusive
COc1ccc(/C=C2/SC(=O)N(CCNC(=O)CC(NC(C)=O)c3ccccc3)C2=O)cc1 (centres undefined)	Pf growth 96h inconclusive, Marburg entry inh inconclusive, Cycloheximide cs 20.9
O=C(CN1CCN(c2ccccn2)CC1)N1c2ccccc2Sc2ccc(C(F)(F)F)cc21	Pf growth 48h 4.7µM, Marburg entry inh inconclusive (no result: Pf growth 96h)
Nc1nonc1-n1nnc(C(=O)N/N=C/c2cccc(F)c2)c1-c1ccccc1	Pf growth 96h inconclusive, Pf growth 48h 5.2µM
CC(C)(C)NC(=O)CN(C(=O)c1snc(C(=O)NC2CCCCC2)c1N)c1ccccc1F	Pf growth 48h 12µM, Marburg entry inh inconclusive
C/C(=N\NC(=O)COc1ccccc1F)c1cc2ccccc2o1	Cycloheximide cs 47.9, Shiga inhibitor 126.1
COc1cccc(N2CC(O)=C(c3nc4ccccc4s3)C2=N)c1	Cycloheximide cs 32.8, Shiga inhibitor 54.3 (no result: Marburg entry inh, LASV entry inh)
COCc1nnc(NC(C)=O)s1	none
O=C1NC2(Nc3ccccc31)C(=O)Nc1ccc(Br)cc12 (centres undefined)	Pf growth 96h inconclusive (no result: Marburg entry inh, LASV entry inh)
CSc1cccc(NC(=O)Cn2cccc2)c1	none
O=C(Nc1cccc(NC(=O)c2cccc([N+](=O)[O-])c2)n1)c1cccc([N+](=O)[O-])c1	Pf growth 96h inconclusive (no result: Marburg entry inh, LASV entry inh, Shiga inhibitor)
NS(=O)(=O)c1ccc(NC(=O)c2ccc(S(=O)(=O)N3CCOCC3)o2)cc1	none (no result: Marburg entry inh, LASV entry inh)
CCc1ccc(NC(=O)CSC2=Nc3ccccc3C3=NC(CC(=O)NC4CCCCC4)C(=O)N23)cc1 (centres undefined)	none (no result: Pf growth 96h, Pf growth 48h, Marburg entry inh, Cycloheximide cs, Shiga inhibitor)
C/C(=N\NC(=O)C1CC1)c1cccc(NC(=O)c2cccc(Cl)c2)c1	Pf growth 48h inconclusive (no result: Marburg entry inh, LASV entry inh)
O=C(Nc1ccccc1)C(=O)Nc1cccnc1	Marburg entry inh inconclusive, Cycloheximide cs 32, LASV entry inh inconclusive, Shiga inhibitor 53
Cc1ccc(NS(=O)(=O)c2cccc3nsnc23)cc1	Pf growth 48h inconclusive (no result: Marburg entry inh, LASV entry inh)
Cc1ccc(S(=O)(=O)NN2C(=O)c3ccccc3NC2(C)C)cc1	LASV entry inh inconclusive
CC(=O)NC(CC(=O)Nc1cccc(S(=O)(=O)N2CCOCC2)c1)c1ccccc1 (centres undefined)	Marburg entry inh inconclusive (no result: Cycloheximide cs, Shiga inhibitor)
COC(=O)COc1ccc(C)cc1-n1nc2ccccc2n1	none
Cc1[nH]nc2c1C(C(C)c1ccccc1)C(C#N)=C(N)O2 (centres undefined)	none
COc1cc(OC)c2ccc(=O)oc2c1C(CC(=O)N1CCCC1)c1ccc2c(c1)OCO2 (centres undefined)	Pf growth 96h inconclusive, Pf growth 48h 9.3µM (no result: Marburg entry inh, LASV entry inh)
Cc1cccc(-n2ncc3c2CCCC3NC(=O)Cn2cccn2)c1C (centres undefined)	Cycloheximide cs 19
CC(=O)NC(c1ccc2ccccc2c1)c1ccc2cccnc2c1O (centres undefined)	Pf growth 48h inconclusive, Marburg entry inh inconclusive, LASV entry inh inconclusive
O=C(C1CCCCC1)N1CCCn2c1nc1ccccc12	Pf growth 96h inconclusive, Pf growth 48h inconclusive
Cc1c(C(=O)NC2CCCc3ccccc32)oc2ccccc12 (centres undefined)	Marburg entry inh inconclusive (no result: Pf growth 96h)
Cc1ccc(OCC(=O)Nc2cccnc2Cl)cc1C	Cycloheximide cs 18, Shiga inhibitor 58

Compound activity as filed in PubChem BioAssay.
